The full data set covers some 7,900 targets. This sample favours those with a hit. About 0.6% of all pairs of compound and target were hits.
What follows are targets tested with C[C@@H]1COCCN1C2=NC(=NC(=C2)C3(CC3)S(=O)(=O)C)C4=C5C=CNC5=CC=C4 (assay: log2 fold change, soluble protein after heating vs DMSO (PISA); higher = thermal stabilisation; K562 cells, 10 uM, 30 min; active = over 0.2 and 3.5 SD of the protein, either way, in both replicates (recomputed)).
In short: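 Quantification of soluble protein used TMTpro 16plex LC-MS/MS, with channel sums equalised. Samples were the supernatant after 21,000xg for 90 min of pooled aliquots from K562 cells (2×10^6 cells/mL) treated with 10 μM compound for 30 min, heated for 3 min over 48°C-58°C, and extracted in PBS with 0.5% NP-40 at 4°C. Values, from duplicates, describe thermal stability against control samples on a log2 fold-change scale.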

Sequence of UniProt Q8IV08 (Q8IV08 whole entry, looked up): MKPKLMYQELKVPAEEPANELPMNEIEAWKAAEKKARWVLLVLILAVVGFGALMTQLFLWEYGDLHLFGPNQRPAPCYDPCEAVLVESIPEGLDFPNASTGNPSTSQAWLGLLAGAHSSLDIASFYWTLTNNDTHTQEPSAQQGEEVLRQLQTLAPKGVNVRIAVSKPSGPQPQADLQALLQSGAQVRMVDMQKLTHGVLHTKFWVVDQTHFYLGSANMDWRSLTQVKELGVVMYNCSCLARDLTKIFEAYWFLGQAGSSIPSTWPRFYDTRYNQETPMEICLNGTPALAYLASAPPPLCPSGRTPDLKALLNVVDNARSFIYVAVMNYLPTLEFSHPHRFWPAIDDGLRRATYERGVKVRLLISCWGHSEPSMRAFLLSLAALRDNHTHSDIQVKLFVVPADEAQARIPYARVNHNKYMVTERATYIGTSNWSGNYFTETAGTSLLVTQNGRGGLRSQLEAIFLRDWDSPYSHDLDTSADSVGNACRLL
Sequence of UniProt O00233 (O00233 whole entry, looked up): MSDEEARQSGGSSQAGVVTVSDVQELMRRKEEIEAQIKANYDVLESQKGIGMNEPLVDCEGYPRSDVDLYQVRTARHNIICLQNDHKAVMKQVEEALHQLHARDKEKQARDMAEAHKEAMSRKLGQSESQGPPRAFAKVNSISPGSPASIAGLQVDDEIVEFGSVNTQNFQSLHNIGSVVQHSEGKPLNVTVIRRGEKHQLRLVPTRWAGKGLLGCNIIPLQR
Sequence of UniProt Q8NHP8 (Q8NHP8 whole entry, looked up): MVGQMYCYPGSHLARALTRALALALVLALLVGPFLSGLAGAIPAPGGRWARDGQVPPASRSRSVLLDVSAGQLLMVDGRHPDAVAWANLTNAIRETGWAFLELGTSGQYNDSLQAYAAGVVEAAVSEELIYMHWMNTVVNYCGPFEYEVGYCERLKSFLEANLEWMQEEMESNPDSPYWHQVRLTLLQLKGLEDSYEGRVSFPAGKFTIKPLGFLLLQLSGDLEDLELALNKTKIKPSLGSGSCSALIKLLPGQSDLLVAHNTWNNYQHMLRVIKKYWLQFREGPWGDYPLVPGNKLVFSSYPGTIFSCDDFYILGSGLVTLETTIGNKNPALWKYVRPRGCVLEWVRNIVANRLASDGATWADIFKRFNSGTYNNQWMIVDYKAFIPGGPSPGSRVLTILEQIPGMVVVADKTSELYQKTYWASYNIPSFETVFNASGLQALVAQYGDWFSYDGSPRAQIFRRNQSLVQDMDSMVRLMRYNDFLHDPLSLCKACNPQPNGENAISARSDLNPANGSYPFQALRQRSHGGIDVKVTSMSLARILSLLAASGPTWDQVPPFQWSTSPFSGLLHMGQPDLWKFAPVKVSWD
Sequence of UniProt Q9NVM4 (Q9NVM4 whole entry, looked up): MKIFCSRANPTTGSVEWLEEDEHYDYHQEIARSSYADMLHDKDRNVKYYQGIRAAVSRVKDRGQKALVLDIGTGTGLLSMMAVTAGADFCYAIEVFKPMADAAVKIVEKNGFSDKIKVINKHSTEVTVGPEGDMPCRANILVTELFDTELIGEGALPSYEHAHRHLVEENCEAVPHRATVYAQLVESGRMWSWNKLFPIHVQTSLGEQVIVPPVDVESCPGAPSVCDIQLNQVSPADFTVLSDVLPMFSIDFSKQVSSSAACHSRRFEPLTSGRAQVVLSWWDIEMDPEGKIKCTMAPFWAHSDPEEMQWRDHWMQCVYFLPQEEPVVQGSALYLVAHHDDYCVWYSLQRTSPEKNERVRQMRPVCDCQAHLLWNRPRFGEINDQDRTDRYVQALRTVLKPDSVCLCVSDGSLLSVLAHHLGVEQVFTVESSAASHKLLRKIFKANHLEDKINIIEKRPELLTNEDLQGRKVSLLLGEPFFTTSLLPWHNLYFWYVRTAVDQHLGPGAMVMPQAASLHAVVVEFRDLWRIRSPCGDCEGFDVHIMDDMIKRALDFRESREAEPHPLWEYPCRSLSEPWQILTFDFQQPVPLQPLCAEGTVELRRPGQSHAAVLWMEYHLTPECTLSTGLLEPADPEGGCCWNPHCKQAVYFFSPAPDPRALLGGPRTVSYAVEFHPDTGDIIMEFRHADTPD
Sequence of UniProt Q15054 (Q15054 whole entry, looked up): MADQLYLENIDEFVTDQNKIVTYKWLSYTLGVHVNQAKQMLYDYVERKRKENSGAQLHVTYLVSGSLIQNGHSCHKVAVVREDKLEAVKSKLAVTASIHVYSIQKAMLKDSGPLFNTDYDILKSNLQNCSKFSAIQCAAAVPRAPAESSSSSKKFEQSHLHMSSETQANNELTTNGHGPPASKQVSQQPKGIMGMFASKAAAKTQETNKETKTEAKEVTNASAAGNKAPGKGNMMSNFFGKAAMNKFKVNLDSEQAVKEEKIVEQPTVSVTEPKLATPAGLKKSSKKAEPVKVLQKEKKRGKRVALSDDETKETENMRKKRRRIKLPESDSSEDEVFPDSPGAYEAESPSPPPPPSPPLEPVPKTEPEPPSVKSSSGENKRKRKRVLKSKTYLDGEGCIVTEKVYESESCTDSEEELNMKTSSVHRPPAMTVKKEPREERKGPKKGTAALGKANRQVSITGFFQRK
Sequence of UniProt Q9UBV8 (Q9UBV8 whole entry, looked up): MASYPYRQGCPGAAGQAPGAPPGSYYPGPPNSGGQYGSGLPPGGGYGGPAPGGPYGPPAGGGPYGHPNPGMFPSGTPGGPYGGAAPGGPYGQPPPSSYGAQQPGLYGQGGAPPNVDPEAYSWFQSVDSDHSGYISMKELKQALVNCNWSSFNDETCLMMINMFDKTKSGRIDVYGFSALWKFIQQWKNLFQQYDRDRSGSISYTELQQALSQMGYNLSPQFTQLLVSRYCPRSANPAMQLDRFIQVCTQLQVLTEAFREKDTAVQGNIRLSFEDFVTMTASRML
Sequence of UniProt Q6L8Q7 (Q6L8Q7 whole entry, looked up): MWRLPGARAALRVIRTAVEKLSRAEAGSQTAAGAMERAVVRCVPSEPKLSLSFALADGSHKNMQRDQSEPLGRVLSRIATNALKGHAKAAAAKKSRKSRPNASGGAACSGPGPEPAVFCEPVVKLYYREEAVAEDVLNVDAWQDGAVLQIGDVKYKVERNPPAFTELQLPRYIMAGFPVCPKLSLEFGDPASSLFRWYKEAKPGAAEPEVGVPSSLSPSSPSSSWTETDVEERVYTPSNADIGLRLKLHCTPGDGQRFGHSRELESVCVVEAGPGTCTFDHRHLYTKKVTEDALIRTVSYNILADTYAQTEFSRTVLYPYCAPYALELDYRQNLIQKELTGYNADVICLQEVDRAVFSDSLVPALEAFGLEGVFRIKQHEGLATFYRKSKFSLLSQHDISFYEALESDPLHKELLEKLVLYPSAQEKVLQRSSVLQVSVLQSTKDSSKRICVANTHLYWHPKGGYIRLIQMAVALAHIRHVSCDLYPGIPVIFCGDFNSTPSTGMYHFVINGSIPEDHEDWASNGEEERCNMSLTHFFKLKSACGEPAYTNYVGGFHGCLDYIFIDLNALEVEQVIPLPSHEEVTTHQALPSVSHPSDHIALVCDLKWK
Sequence of UniProt O43164 (O43164 whole entry, looked up): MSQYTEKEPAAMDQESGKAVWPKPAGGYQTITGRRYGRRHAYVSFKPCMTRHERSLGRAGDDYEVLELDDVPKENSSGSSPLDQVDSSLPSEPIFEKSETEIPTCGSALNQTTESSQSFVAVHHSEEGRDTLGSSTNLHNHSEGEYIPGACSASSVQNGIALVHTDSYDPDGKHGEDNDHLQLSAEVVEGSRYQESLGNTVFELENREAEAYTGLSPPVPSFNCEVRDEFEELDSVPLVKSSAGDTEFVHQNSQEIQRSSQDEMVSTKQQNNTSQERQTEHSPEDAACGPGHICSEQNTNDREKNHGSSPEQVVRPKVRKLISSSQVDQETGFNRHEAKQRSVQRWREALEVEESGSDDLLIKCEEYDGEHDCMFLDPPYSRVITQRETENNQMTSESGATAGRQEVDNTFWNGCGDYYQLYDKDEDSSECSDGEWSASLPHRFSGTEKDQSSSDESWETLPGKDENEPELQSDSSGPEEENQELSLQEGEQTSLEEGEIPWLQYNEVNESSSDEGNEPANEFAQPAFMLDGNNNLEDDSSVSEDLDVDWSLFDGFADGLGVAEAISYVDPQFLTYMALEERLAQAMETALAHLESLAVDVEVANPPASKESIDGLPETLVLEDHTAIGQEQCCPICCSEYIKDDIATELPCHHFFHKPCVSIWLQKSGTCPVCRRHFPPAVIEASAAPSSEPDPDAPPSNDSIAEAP
Sequence of UniProt Q96KB5 (Q96KB5 whole entry, looked up): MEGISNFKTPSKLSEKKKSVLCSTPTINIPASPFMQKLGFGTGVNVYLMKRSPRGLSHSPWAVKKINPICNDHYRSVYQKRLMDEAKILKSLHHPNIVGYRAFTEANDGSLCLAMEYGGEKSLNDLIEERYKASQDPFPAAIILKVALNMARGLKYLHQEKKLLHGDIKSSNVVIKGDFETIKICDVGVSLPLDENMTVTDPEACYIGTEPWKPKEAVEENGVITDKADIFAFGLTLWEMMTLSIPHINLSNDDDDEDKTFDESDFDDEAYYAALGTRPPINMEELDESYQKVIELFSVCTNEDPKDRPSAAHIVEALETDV
Sequence of UniProt Q15172 (Q15172 whole entry, looked up): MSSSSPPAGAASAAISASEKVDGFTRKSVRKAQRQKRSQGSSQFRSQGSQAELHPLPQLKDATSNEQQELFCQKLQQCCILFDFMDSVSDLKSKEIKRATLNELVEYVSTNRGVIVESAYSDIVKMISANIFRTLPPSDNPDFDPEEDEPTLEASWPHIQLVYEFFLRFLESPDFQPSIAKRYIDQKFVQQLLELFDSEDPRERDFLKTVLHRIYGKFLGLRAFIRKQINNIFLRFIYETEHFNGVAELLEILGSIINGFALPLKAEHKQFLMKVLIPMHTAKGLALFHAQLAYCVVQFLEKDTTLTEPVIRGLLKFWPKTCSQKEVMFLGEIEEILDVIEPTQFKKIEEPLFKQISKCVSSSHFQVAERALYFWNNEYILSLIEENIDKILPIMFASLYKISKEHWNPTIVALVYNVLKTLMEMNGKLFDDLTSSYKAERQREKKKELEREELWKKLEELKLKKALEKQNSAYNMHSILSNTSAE

log2 fold change, inactive:
PARN (UniProt O95453) 0.125
PEF1 (UniProt Q9UBV8) 0.059
POLD1 (UniProt P28340) 0.041
PARG (UniProt Q86W56) 0.013
PRMT7 (UniProt Q9NVM4) 0.075
PDLIM7 (UniProt Q9NR12) -0.002
POLD3 (UniProt Q15054) 0.155
POLR2A (UniProt P24928) 0.049
PLD3 (UniProt Q8IV08) 0.005
PPIL1 (UniProt Q9Y3C6) 0.018
PPP2R5A (UniProt Q15172) 0.014
PPOX (UniProt P50336) 0.128
PLBD2 (UniProt Q8NHP8) 0.044
PRKAR2B (UniProt P31323) -0.067
PJA2 (UniProt O43164) -0.126
PCBP1 (UniProt Q15365) 0.094
PGK2 (UniProt P07205) 0.075
PSMD6 (UniProt Q15008) -0.08
POLR2K (UniProt P53803) 0.074
PSMD9 (UniProt O00233) 0.022
PDSS2 (UniProt Q86YH6) 0.075
PYGL (UniProt P06737) 0.026
PYGB (UniProt P11216) 0.015
PDE12 (UniProt Q6L8Q7) 0.088
POLR1A (UniProt O95602) -0.116
PBK (UniProt Q96KB5) 0.051
PFAS (UniProt O15067) 0.014
PRKACA (UniProt P17612) 0.046
PSMD12 (UniProt O00232) -0.03
POGLUT1 (UniProt Q8NBL1) 0
PTDSS1 (UniProt P48651) -0.05
PRKAB2 (UniProt O43741) 0.021
PPM1G (UniProt O15355) 0.045
PARL (UniProt Q9H300) 0.186
PIP4K2C (UniProt Q8TBX8) 0.042
PRPF4B (UniProt Q13523) -0.025
POM121 (UniProt Q96HA1) -0.016
